# From paper PMC5540273 (PLoS ONE, 2017)
# What was measured:
# [1] = system: PLK2
# [2] = system: PLK3
# [3] = system: RIOK2
# [4] = system: PRKCI
# [5] = system: PRKD1
# [6] = system: PRKD2
# [7] = system: RAF1
# [8] = system: RET
# [9] = system: RIPK2
# [10] = system: ROCK1
# [11] = system: ROCK2
# [12] = system: T1, RSK1(Kin.Dom.2-C-terminal)
# T1 construct: gene RPS6KA1
# [13] = system: SgK110
# [14] = system: T2, RSK4(Kin.Dom.2-C-terminal)
# T2 construct: gene RPS6KA6
# [15] = system: SGK2
# [16] = system: SRPK2
# [17] = system: STK36
# [18] = system: STK39
# [19] = system: TESK1
# 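Also: kd values determined as follow-up on hits from a single-replicate KINOMEscan panel screen.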
compound,measurement,setting,value
C[C@@H](Oc1cc(-n2cnc3ccc(NC(=O)NC(C)(C)C)cc32)sc1C(N)=O)c1ccccc1Cl [GSK346294],Kd,[1],77 nM
same,Kd,[2],150 nM
COc1ccc(COc2cc(-n3cnc4ccccc43)sc2C(N)=O)cc1 [GSK1024304],Kd,[1],250 nM
same,Kd,[2],380 nM
same,Kd,[3],76 nM
Fc1ccc(-c2ncn(CCCN3CCOCC3)c2-c2ccccn2)cc1 [SB-211742],Kd,[4],> 10000 nM
Cc1cccc(-c2nc(Nc3ccc4ncsc4c3)c3ccccc3n2)n1 [GW867588],Kd,[5],16 nM
same,Kd,[6],22 nM
Cc1nnc(-c2ccc3occ(-c4ccc(C(C)O)cc4)c3c2)o1 (stereo not shown),Kd,[7],> 10000 nM
O=c1cc(N2CCOCC2)nc2n(Cc3cccc4ccccc34)ccn12 [GSK2333389],Kd,[8],> 10000 nM
c1ccc(-c2cc(-c3c[nH]nc3-c3ccccn3)ccn2)cc1 [GW576604],Kd,[9],7600 nM
CNc1ncnc2[nH]ncc12 [SKF-18355],Kd,[10],380 nM
same,Kd,[11],330 nM
CCCCCc1nc2c(N)ncnc2n1CCCCC [SKF-97255],Kd,[10],280 nM
CC(C)(C)n1cnc2c(N)ncnc21 [SKF-97359],Kd,[12],> 10000 nM
same,Kd,[13],> 10000 nM
CN1c2ccc(NCc3ccc(F)cc3)cc2-c2c(cnn2C)S1(=O)=O,Kd,[14],> 10000 nM
CN1c2ccc(CNc3ccc(F)cc3)cc2-c2c(cnn2C)S1(=O)=O,Kd,[15],> 10000 nM
CSc1ccc(-c2cc3ncnc(SCC(=O)O)c3s2)cc1,Kd,[16],> 10000 nM
COc1ccc(Nc2nccc(N3CCC(NC(=O)Nc4cc(C)ccc4C)C3)n2)cc1 (stereo not shown) [GSK1379741],Kd,[17],1600 nM
Cn1ccc2ncnc(Oc3ccc(NC(=O)Nc4ccncc4)c(Cl)c3)c21,Kd,[18],> 10000 nM
O=C(NCCNc1ccnc(Nc2ccc(F)cc2)n1)c1cc2ccccc2s1 [GSK1379874],Kd,[19],> 10000 nM
